This note sets out measurements from PubChem BioAssay (NCI).

Holding throughout (experiment): NCI-60 one-dose screen, 48 h (100 = growth as untreated, 0 = no growth, -100 = all killed)
Common to all, as to details: 10 µM

The test system of assay [1] is DU-145 prostate.
For assay [2], the system named is K-562 leukemia.
Assay [3] relates to MALME-3M melanoma.
Assay [4] relates to MDA-MB-231 breast.
Assay [5] relates to SF-268 CNS.
Assay [6] has as its system SF-295 CNS.
Assay [7] relates to SF-539 CNS.
Assay [8] has as its system UACC-257 melanoma.
The test system of assay [9] is M14 melanoma.

About 83,000 compounds went through this panel and 20% of them were active in at least one assay; those are over-represented in the sample as a whole.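 The test compound was applied at a single concentration to cells in 96-well plates for 48 hours, and percent growth was recorded.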 Unmarked numbers belong to inactive results. Calls of active or inactive are those of the source. How the source made its calls: active means growth percent below 10; inactive means the rest.

Take `COc1ccc(/C(CSc2nnc(-c3c[nH]c4ccccc34)n2-c2ccccc2)=N/O)cc1`: the growth in assay [1] is 43%; in assay [2], 18.7%; in assay [3], 73.1%; in assay [4] it was 60.7%; in [5] it was 48.5%; in assay [6] it was 21%. The growth was 57.3% in assay [7], 50.1% in assay [8] and 28.9% in assay [9].

Regarding `CCOC(=O)C1=C(N)N(c2ccccc2)C2=C(C(=O)CC(C)(C)C2)C1c1ccccc1OC` (stereo unspecified), the growth in assay [1] was 99.6%; in assay [2] it was 97.2%; in assay [3], 91.3%; in assay [4] it was 92.5%; in assay [5], 114%; in assay [6] it was 89.2%. In addition, the growth in assay [7] was 92.6%; in [8] it was 107%; in [9], 111%.

With `COc1ccc(-c2cc(C(=O)N=Nc3c(O)[nH]c4ccc(F)cc34)c3ccccc3n2)cc1`, the growth in assay [1] was 74.7%; in [2], 25.2%; in assay [3], 25.3%; in assay [4] it was 6.12% (active); in assay [5], 47.9%; in assay [6], 104%. Moreover, the values for the growth in [7], in assay [8] and in assay [9] were 39.5%, 109% and 74.4%, respectively.

For `CCCn1c(=O)c2[nH]c(-c3ccc(OCc4nc5ccc(F)cc5[nH]4)cc3)nc2n(CCC)c1=O`, the growth in assay [1] was 34.2%; in [2] it was 34.9%; in assay [3], -52.2% (active); in [4], -46.7% (active); in assay [5], 46.5%; in assay [6], 10.6%. Besides, the growth was -68.9% (active) in [7], 31.9% in assay [8] and 44.7% in assay [9].

Take `Cn1cc(/C=N/Nc2ccnc3cc(Cl)ccc23)c2ccccc21`: the growth in [1] is -92.7% (active); in assay [2], 2.82% (active); in assay [3], -82.1% (active); in assay [4] it was -90.4% (active); in assay [5], -73.9% (active); in [6] it was -93.9% (active). In addition, the growth was -92% (active) in [7], -71% (active) in [8] and -66.9% (active) in assay [9].

As for `CC(=O)c1cc(C(=O)c2ccc3c(c2)NC(=O)CO3)n2ccc3ccccc3c12`, the growth in assay [1] is 84.1%; in assay [2] it was 84.1%; in [3] it was -5.58% (active); in assay [4], 29.9%; in assay [5] it was 79%; in assay [6] it was 98.9%. Further, the growth in assay [7] is 31.9%; in [8], 86.1%; in assay [9], 65.1%.

With `O/N=C(\CSc1nnc(-c2c[nH]c3ccccc23)n1-c1ccccc1)c1ccc(Cl)cc1`, the growth is -30.9% (active) in assay [1]; 6.93% (active) in assay [2]; 11.1% in assay [3]; -54.5% (active) in assay [4]; -49% (active) in assay [5]; 14.1% in assay [6]. The growth in assay [7] was 29.5%; in [8], 44.3%; in assay [9], -47.3% (active).

Turning to `Cc1noc2c(Cc3ccccc3)nn(CC(=O)N/N=C/c3ccc(F)cc3)c(=O)c12`, the growth was 65.2% in assay [1]; 96.7% in assay [2]; -1.4% (active) in assay [3]; 44.3% in assay [4]; 62.6% in assay [5]; 25.9% in [6]. The growth in [7] was 66.9%; in assay [8] it was 67.4%; in [9], 66.1%.

`COC(=O)C[C@](O)(CCCC(C)(C)O)C(=O)O[C@H]1C(OC)=C[C@@]23CCC(=O)N2CCc2cc4c(cc2[C@@H]13)OCO4`: the growth in [1] is 103%; in assay [2], 96.7%; in assay [3] it was 81.5%; in assay [4] it was 117%; in assay [5], 101%; in assay [6], 103%. Besides, the growth was 93.3% in assay [7], 109% in assay [8] and 102% in assay [9].

Regarding `Cc1ccc(C(=O)CSc2nnc(-c3c[nH]c4ccccc34)n2-c2ccccc2)cc1`, the growth in assay [1] was 78.9%; in [2] it was 27.2%; in [3], 35.1%; in assay [4], -2.39% (active); in assay [5] it was 29.7%; in assay [6] it was 11.1%. The results for the growth in assay [7], in assay [8] and in [9] were 22.1%, 77.3% and 51.2%, respectively.

Take `COc1ccccc1C(=O)NNC(=O)CSc1nc2c(c(=O)[nH]1)CCCC2`: the growth is 104% in assay [1]; 100% in [2]; 95.6% in [3]; 86.3% in [4]; 101% in assay [5]; 99.2% in assay [6]. For the same compound, the growth in assay [7] is 101%; in [8] it was 107%; in [9], 101%.

As to `CN(C(=O)c1ccc(C(C)(C)C)cc1)c1sc2c(c1C#N)CCC(=O)C2`, the growth in [1] is 80.7%; in assay [2], 11.7%; in assay [3] it was -6.14% (active); in assay [4] it was -74.4% (active); in assay [5], 18.5%; in [6], -0.987% (active). Further, the growth is -86.1% (active) in assay [7], 97% in [8] and 19.3% in assay [9].

`Cc1ccc(-c2nc(Nc3ccccc3C(=O)O)c3ccccc3n2)cc1`: the growth was 19.4% in assay [1]; 17.6% in assay [2]; 19.6% in [3]; 35.4% in [4]; 11.2% in [5]; 5.81% (active) in [6]. Also, the growth in [7] is 21.3%; in [8], 28.6%; in assay [9], 12.6%.

`O=C(Nc1cccc(C(F)(F)F)c1)c1cncc(C#Cc2cnc3ccc(N4CCOCC4)nn23)c1`: the growth in [1] was 0.548% (active); in assay [2], 9.1% (active); in [3], -29.7% (active); in assay [4], -8.01% (active); in assay [5], -31% (active); in assay [6], -8.57% (active). The growth in assay [7] is -88.1% (active); in [8], 3.22% (active); in assay [9], -49.3% (active).
